In the OligoGym collection:

Molecular target: CMIP
Assay: pooled miR-30 sensor sort-seq; sequence = guide strand
Settings: shRNA
Note: reference of the scale not given here.

Sequence	sensor-assay potency score (higher = more potent)
TTTTTTGGTCTTGTAACAGGAG	-0.0686
TCGATGACCACCATGGACCGGG	-0.357
TTCAAGACAACTTCCCAGCGGC	-0.119
TCTTTCAAGACAACTTCCCAGC	-0.735
TTTTTGGTCTTGTAACAGGAGC	-1.29
TTCGAGGTGAGGATCTTGCTGA	0.014
TTCTCTGAGAGCAGTTTCGAGA	-0.721
TTGGGTGTCGTTGTTGTCGATG	-0.39
TTGGAGGGCAGTGTTAGCCTGG	-0.584

Molecular target: CMPK1
Assay: as above
Settings: shRNA

Sequence	sensor-assay potency score (higher = more potent)
TATCTCAACTGGTACAATCTTT	-0.621
ATAAACACTAAAATGCTCCTAA	0.491
TTAAGTTTTCTCATCTTTCTAC	0.568
TTGTTTACCAAACACATTGTGC	-0.615
TCAACTGGTACAATCTTTCCTT	0.503
TTAATAAACACTAAAATGCTCC	-0.407
TACAACTTTGTACAAGTTGTAG	-1.32
TTAGAAGCATCTATTTTCTTGA	0.0499
TACATCTGCCTTCCCATCCATG	-0.919
TATTCTTCTGAGCATTGGCAGC	-1.31
TTTACCAAACACATTGTGCAAG	-0.707

Molecular target: CMPK2
Assay: as above
Settings: shRNA

Sequence	sensor-assay potency score (higher = more potent)
TGACTTTAAGAGGACAGCCTTA	-1.08
TGGTAGGACATTTCTACCTTTT	-1.68
TTGACGAAACACACTGTTGGCC	-0.221
TAATACCGTCTGCAGGACCTTT	-1.41
TCCTTCGATGGCAACAACCTGG	-1.1
TACCTGTCTACAATCACAGGAG	0.285
TTTGACGAAACACACTGTTGGC	-0.342
TTTCAAACAACATCTAATCTAG	-0.108
TTCTTCCCTGGTCTTCTCCATG	-1.63
TCAAGTTCTGCTTCTTCCCTGG	0.42
TTTTGGGCACTGGTCGACCAGG	-1.61
TTCATCATCAAAGATCTTCCTC	0.515

Molecular target: CMYA5
Assay: as above
Settings: shRNA

Sequence	sensor-assay potency score (higher = more potent)
TTCACTTTCTTCCTGATCGATT	-0.264
TTTTTCTTCACTGTGATCTGGC	0.846
TAACACTAGATTTCCTTCCTGA	0.81
TTACTTCTTGATCATCTTGTGG	-0.871
TAATACTAGATTTCCTTCCTGA	0.791
TTTCTAACACTAGATTTCCTTC	-0.717
TACTTCTTGATCATCTTGTGGC	0.514
TTCGATAGCTCTGACTCTCTGA	0.415
